# The supplement of paper PMC11006884
# The full data set covers some 6,500 targets. This sample favours those with a hit. About 2% of all pairs of compound and target were hits.
# Compound: COC(=O)C#Cc1ccccc1 [methyl 3-phenylpropiolate]
# Assay: log2 ratio of iodoacetamide-alkyne labeling of the cysteine site, DMSO over compound (competition); higher = stronger covalent engagement of the cysteine by the compound, active = 1 or more
# Details: 500 µM; treatment time 1 h; system: HEK293T cell lysate
# In short: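 Reporter intensities give each cysteine's log2 competition ratio as the mean of control channels over the mean of compound channels. The samples were HEK293T lysate (2 mg/mL) given vehicle or electrophile (500 µM, 1 h, ambient temperature), then iodoacetamide alkyne (1 h), followed by click coupling to sCIP-TMT reagents, pooling, trypsin digestion overnight at 37 °C, streptavidin enrichment, acid elution, Orbitrap Eclipse LC-MS/MS with FAIMS and FragPipe quantification. Duplicate channels and three replicates were run, and cysteines quantified in only one replicate were discarded.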
# UniProt Q9UPN9, sequence (Q9UPN9 whole entry, looked up): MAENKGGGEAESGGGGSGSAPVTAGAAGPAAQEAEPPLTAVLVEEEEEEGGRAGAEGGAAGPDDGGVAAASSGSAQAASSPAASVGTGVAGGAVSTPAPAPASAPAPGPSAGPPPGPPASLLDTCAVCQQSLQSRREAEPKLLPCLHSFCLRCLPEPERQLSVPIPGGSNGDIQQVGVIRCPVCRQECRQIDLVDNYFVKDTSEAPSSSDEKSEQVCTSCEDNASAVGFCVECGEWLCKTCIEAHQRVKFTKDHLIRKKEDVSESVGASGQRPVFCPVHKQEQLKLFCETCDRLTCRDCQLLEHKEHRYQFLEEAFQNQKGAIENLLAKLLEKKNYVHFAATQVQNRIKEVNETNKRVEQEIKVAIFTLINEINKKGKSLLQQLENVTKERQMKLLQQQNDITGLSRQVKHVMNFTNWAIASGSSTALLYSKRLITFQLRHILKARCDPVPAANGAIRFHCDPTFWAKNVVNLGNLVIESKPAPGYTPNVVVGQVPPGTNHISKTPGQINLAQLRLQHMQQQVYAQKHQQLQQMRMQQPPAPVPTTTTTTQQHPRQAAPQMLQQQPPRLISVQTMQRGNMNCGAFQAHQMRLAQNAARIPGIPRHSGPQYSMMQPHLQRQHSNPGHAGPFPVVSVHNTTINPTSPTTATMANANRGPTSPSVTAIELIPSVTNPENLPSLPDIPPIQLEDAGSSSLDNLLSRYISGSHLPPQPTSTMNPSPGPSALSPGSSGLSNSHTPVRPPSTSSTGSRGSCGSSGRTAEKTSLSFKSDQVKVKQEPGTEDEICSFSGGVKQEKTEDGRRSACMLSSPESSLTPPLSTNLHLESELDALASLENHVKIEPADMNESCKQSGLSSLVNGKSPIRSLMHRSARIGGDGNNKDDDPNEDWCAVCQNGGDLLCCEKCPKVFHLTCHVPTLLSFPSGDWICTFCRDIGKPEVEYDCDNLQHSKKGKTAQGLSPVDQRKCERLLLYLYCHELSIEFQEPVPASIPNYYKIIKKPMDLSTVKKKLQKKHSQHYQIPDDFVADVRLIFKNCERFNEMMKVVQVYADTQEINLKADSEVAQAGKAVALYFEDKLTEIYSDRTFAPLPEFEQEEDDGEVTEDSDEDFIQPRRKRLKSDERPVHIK
# UniProt Q9H2M9, sequence (Q9H2M9 whole entry, looked up): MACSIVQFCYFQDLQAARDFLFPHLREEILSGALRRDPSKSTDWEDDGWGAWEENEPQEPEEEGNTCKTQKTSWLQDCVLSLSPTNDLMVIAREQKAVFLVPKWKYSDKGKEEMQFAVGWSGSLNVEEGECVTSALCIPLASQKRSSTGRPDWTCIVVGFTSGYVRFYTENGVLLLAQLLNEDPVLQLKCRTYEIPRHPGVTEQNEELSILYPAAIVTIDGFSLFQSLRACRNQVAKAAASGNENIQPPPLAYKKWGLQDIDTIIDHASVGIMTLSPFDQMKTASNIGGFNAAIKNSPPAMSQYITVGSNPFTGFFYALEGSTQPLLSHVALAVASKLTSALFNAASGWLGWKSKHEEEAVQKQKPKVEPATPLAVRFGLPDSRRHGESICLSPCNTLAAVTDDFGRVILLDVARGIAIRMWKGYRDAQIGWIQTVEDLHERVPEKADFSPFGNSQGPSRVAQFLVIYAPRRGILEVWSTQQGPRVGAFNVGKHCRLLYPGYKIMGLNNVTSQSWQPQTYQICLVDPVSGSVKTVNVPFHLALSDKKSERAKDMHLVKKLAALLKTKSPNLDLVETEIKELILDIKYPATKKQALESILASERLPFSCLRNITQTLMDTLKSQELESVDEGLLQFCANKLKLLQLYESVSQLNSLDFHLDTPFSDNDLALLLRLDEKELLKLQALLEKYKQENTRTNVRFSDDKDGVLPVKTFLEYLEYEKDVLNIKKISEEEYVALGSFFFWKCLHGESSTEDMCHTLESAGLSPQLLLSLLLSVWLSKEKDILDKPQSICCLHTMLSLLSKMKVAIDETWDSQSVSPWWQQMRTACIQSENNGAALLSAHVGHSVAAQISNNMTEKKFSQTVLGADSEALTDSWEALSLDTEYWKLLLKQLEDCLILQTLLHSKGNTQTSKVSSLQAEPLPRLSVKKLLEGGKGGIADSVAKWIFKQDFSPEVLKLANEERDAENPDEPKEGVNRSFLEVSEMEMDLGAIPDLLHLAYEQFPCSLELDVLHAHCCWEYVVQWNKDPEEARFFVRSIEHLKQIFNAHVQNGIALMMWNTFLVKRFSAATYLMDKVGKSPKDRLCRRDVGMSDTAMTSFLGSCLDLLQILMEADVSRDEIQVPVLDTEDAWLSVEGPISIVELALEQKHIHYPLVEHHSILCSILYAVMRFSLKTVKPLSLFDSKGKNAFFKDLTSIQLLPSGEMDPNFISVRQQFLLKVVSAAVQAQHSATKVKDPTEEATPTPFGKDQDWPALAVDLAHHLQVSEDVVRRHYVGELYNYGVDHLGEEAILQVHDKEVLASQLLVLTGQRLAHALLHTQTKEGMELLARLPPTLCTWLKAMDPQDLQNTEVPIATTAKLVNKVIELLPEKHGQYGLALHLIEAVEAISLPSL
# UniProt Q9NPI1, sequence (Q9NPI1 whole entry, looked up): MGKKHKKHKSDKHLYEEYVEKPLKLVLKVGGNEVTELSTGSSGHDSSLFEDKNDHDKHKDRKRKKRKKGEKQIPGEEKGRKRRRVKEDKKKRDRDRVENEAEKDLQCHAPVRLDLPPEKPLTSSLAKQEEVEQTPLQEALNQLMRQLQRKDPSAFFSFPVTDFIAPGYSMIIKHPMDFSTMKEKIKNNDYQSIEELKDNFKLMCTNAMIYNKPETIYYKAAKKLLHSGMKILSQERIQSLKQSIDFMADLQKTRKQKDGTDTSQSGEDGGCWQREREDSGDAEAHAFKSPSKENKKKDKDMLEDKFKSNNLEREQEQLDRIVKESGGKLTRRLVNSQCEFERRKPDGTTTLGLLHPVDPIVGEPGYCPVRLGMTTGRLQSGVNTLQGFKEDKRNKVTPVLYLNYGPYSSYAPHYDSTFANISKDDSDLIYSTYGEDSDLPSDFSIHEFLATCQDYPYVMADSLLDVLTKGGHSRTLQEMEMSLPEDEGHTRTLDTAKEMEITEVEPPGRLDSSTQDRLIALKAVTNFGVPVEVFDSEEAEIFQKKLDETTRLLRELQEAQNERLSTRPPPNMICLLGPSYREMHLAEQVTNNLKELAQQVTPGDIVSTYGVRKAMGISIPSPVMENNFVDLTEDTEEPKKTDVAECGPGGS
# UniProt Q9C0C2, sequence (Q9C0C2 whole entry, looked up): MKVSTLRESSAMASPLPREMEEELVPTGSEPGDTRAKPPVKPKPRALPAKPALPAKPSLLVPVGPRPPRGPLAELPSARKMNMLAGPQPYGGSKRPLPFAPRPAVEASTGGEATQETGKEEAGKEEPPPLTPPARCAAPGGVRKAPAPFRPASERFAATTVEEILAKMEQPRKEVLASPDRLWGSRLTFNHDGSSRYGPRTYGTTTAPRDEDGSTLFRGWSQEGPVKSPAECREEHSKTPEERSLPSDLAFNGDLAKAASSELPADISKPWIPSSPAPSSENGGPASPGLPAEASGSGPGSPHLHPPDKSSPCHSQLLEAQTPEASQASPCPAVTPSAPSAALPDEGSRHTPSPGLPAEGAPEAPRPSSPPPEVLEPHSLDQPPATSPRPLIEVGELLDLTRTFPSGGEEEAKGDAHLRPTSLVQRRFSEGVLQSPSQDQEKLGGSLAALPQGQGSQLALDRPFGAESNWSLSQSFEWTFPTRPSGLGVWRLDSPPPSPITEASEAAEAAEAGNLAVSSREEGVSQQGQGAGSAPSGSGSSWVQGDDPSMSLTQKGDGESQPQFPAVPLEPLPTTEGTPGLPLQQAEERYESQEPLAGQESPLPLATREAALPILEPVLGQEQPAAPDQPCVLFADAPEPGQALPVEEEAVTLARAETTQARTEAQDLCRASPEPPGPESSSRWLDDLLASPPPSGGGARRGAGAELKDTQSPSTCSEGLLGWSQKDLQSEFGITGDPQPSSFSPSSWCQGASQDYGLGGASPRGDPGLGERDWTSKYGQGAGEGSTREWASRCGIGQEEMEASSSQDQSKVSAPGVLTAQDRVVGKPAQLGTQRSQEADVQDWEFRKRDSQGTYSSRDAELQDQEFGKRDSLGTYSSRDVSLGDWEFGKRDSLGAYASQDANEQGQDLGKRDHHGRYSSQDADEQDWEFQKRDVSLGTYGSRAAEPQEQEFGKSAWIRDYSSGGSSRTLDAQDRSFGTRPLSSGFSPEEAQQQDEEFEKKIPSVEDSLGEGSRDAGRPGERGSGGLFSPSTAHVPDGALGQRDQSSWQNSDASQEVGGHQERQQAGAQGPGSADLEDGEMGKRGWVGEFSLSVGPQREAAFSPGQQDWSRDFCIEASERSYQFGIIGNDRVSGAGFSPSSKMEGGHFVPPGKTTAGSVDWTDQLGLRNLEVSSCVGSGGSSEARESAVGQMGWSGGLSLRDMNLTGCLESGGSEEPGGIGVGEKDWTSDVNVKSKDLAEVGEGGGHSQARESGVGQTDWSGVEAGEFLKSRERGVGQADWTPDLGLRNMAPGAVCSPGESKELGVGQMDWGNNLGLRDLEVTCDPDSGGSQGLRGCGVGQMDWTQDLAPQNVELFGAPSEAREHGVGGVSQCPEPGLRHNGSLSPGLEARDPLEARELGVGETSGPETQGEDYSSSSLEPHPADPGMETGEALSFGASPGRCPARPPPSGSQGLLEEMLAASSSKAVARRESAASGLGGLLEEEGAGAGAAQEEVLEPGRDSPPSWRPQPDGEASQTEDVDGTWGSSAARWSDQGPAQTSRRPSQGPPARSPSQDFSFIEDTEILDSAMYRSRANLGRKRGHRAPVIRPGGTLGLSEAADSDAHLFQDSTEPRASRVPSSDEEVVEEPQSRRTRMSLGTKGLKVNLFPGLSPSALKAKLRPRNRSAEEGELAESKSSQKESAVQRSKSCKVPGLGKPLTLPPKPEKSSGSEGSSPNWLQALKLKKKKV
row,Target,log2 ratio of iodoacetamide-alkyne labeling
1,UniProt Q9BXJ9_C465,0.109 (inactive)
2,UniProt Q9BYV8_C171,0.361 (inactive)
3,ADD3 C73 (UniProt Q9UEY8),0.00986 (inactive)
4,UniProt Q9NW64_C24,0.351 (inactive)
5,SPATA5L1 C78 (UniProt Q9BVQ7),0.204 (inactive)
6,KCTD5 C28 (UniProt Q9NXV2),0.129 (inactive)
7,FAM83D C15 (UniProt Q9H4H8),1.11 (active)
8,STRN4 C337 (UniProt Q9NRL3),0.488 (inactive)
9,KBTBD4 C455 (UniProt Q9NVX7),0.248 (inactive)
10,NDRG3 C290 (UniProt Q9UGV2),-0.105 (inactive)
11,TRABD C287 (UniProt Q9H4I3),0.0519 (inactive)
12,DAXX C338 (UniProt Q9UER7),0.306 (inactive)
13,FAM120C C14 (UniProt Q9NX05),0.327 (inactive)
14,RABGAP1 C1026 (UniProt Q9Y3P9),-0.252 (inactive)
15,TANC1 C1594 (UniProt Q9C0D5),1.06 (active)
16,SMYD3 C421 (UniProt Q9H7B4),0.00903 (inactive)
17,UniProt Q9NSY1_C912,0.827 (inactive)
18,DERA C118 (UniProt Q9Y315),0.275 (inactive)
19,ZDBF2 C628 (UniProt Q9HCK1),0.47 (inactive)
20,TNKS1BP1 C1324 (UniProt Q9C0C2),1.18 (active)

row,Target,log2 ratio of iodoacetamide-alkyne labeling
1,ACAT2 C360 (UniProt Q9BWD1),-0.0247 (inactive)
2,LIMD1 C305 (UniProt Q9UGP4),1.43 (active)
3,ZYG11B C643 (UniProt Q9C0D3),0.222 (inactive)
4,EPS15L1 C470 (UniProt Q9UBC2),0.13 (inactive)
5,SETD2 C958 (UniProt Q9BYW2),1.02 (active)
6,TRIM33 C153 (UniProt Q9UPN9),0.274 (inactive)
7,BRD7 C338 (UniProt Q9NPI1),1.01 (active)
8,SRRM2 C1480 (UniProt Q9UQ35),0.319 (inactive)
9,UniProt Q9P2P1_C1222,0.312 (inactive)
10,LRRC40 C227 (UniProt Q9H9A6),0.34 (inactive)
11,HECTD1 C1995 (UniProt Q9ULT8),0.345 (inactive)
12,UniProt Q9NQG6_C111,0.389 (inactive)
13,CCDC88C C1520 (UniProt Q9P219),1.15 (active)
14,ALG5 C194 (UniProt Q9Y673),0.233 (inactive)
15,UniProt Q9H1B7_C385,0.164 (inactive)
16,KIDINS220 C412 (UniProt Q9ULH0),0.0082 (inactive)
17,RAB3GAP2 C67 (UniProt Q9H2M9),0.306 (inactive)
18,ZMYM2 C852 (UniProt Q9UBW7),0.581 (inactive)
19,ATXN10 C356 (UniProt Q9UBB4),1.32 (active)
20,UniProt Q9NVH0_C284,0.123 (inactive)
